The source of these data is PubChem BioAssay (NCI).

This is part of a sample that, as a whole, favours compounds with a hit. Of some 83,000 tested, about 20% had one in any assay.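 Method: cells in 96-well plates; compound added at one concentration; 48 h incubation; percent growth measured; values under 10 scored active.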 Unmarked numbers belong to inactive results. Activity calls are given as the source filed them.

Holding throughout (experiment): NCI-60 one-dose screen, 48 h (100 = growth as untreated, 0 = no growth, -100 = all killed)
Common to all, as to conditions: 10 µM unless noted

In assay [1] the test system is SK-MEL-2 melanoma.
The test system of assay [2] is EKVX NSCLC.
Assay [3] relates to SN12C renal.
Assay [4] has as its system UO-31 renal.
In assay [5] the test system is TK-10 renal.
Assay [6] deals with ACHN renal.
Assay [7] concerns CAKI-1 renal.
Assay [8] deals with A498 renal.
Assay [9] relates to CCRF-CEM leukemia.
Assay [10] relates to MOLT-4 leukemia.
Assay [11] relates to SR leukemia.
The subject of assay [12] is RPMI-8226 leukemia.
Assay [13] has as its system OVCAR-8 ovarian.
Assay [14] concerns OVCAR-5 ovarian.
Assay [15] deals with OVCAR-4 ovarian.
Assay [16] deals with SK-OV-3 ovarian.
In assay [17] the test system is IGROV1 ovarian.
Assay [18] concerns OVCAR-3 ovarian.
Assay [19] concerns NCI/ADR-RES ovarian.
In assay [20] the test system is HS 578T breast.

For `Oc1cccc(-c2nc(-c3n[nH]c(=S)n3-c3ccccc3)cc3c2[nH]c2ccccc23)c1`, the growth in assay [1] was -9.51% (active); in assay [2] it was 50.3%; in assay [3] it was 44.9%; in assay [4], 49.6%; in assay [5], 47.9%; in [6] it was 53%. Further, the growth in [7] was 64.6%; in [8] it was -14.8% (active); in assay [9] it was 21.3%; in assay [10], 26.2%; in [11] it was 19.2%; in assay [12], 17.8%. For the same molecule, the growth in assay [13] was 24.7%; in [14], 73.1%; in [15], 56.8%; in assay [16], 37.3%; in assay [17] it was 24%; in assay [18] it was 3.83% (active). The growth in assay [19] is 91.6%.
Take `Nc1ncc(-c2ccc3ncnc(N4CCc5cc(F)c(Cl)cc54)c3c2)cn1`: the growth is 66.7% in assay [1]; 15.7% in [2]; 26% in assay [3]; 14.4% in [4]; 21.8% in assay [5]; 20.5% in assay [6]. The growth in assay [7] is 15.7%; in assay [8], -29.5% (active); in assay [9] it was 22%; in assay [10] it was 17.3%; in assay [11], 36.5%; in [12] it was 20.8%. Also, the growth in [13] is 45.4%; in assay [14], 27%; in assay [15], 54.6%; in assay [16], 29.4%; in assay [17], 9.49% (active); in [18] it was 37.9%. Also, in [19], the growth is 50.4%.
`COc1cccc(-c2cc(-c3ccc(Nc4nc(Nc5ccc(Cl)cc5)nc(Nc5ccc(Cl)cc5)n4)cc3)nc(N)c2C#N)c1`: the growth in [1] was 37.7%; in assay [2] it was 34.3%; in [3], 79%; in assay [4], -66.8% (active); in assay [5], -53.4% (active); in assay [6], 33.1%. The growth in assay [7] was 37.3%; in assay [8], 80.5%; in [9], 5.11% (active); in [10] it was 7.5% (active); in [11] it was -6.27% (active); in [12] it was -55.8% (active). Further, the growth in assay [13] was 48.9%; in [14], 82.2%; in assay [15] it was 23.6%; in [16] it was 122%; in assay [17], 10.1%; in assay [18] it was -52.7% (active). For the same molecule, the growth is 14.1% in assay [20] and 73.3% in assay [19].
Consider `CN(C)CCCN(CCC1CCCCC1)CCC1CCCCC1`, for which the growth was 61.4% in [1]; 73.2% in assay [2]; 80.4% in assay [3]; 42% in [4]; 85.2% in assay [5]; 65.8% in [6]. The growth is 52.9% in assay [7]; 58.8% in assay [8]; 21.4% in assay [9]; 15.9% in assay [10]; -35.3% (active) in assay [11]; 23.8% in assay [12]. In addition, the growth in assay [13] is 81.1%; in assay [14] it was 83.3%; in assay [15], 71.2%; in [16], 97%; in assay [17] it was 39.7%; in assay [18], 34.6%. In addition, the growth in assay [19] was 74.4%.
`Cc1ccc(S(=O)(=O)N(CCC(=O)O)c2ccccc2)cc1`: the growth in [1] was 109%; in [2], 108%; in [3], 109%; in assay [4], 106%; in assay [5], 119%; in assay [6] it was 106%. Moreover, the growth was 93.9% in [7]; 81.3% in [8]; 94.4% in assay [9]; 106% in [10]; 99.3% in [11]; 93.2% in [12]. Moreover, the growth in assay [13] was 101%; in assay [14], 111%; in [15], 114%; in [16] it was 105%; in [17], 123%; in assay [18], 110%. The growth in assay [19] is 110%.
For `CCN(CC)CCCNc1cc(OC)cc2cccnc12`, the growth in [1] was 109%; in [2], 107%; in assay [3], 97.7%; in [4] it was 91.6%; in assay [5] it was 109%; in assay [6], 110%. The growth was 103% in assay [7]; 81.5% in assay [8]; 114% in [9]; 104% in assay [10]; 100% in [11]; 97.4% in assay [12]. Further, the growth is 101% in assay [13]; 117% in assay [14]; 51.4% in [15]; 112% in assay [16]; 106% in [17]; 79.2% in assay [18]. For the same molecule, the growth in [19] is 108%.
Regarding `Cn1ccnc1C(=O)/C=C/c1ccc(C(=O)Nc2ccccc2F)cc1`, the growth was 76.2% in [1]; 32.4% in assay [2]; 8.08% (active) in assay [3]; 34.9% in [4]; 44.7% in assay [5]; 21.1% in [6]. The growth in assay [7] is 25.8%; in assay [8], 17.9%; in assay [9], 3.74% (active); in assay [10] it was 12.1%; in assay [11] it was 6.83% (active); in [12], 9.83% (active). The growth in [13] is 15.6%; in assay [14], 18%; in assay [15], 37.7%; in [17], 13.5%; in assay [18], -4.52% (active); in assay [20], 17.1%. The growth in [19] was 21.7%.
Regarding `CCOC(=O)c1c(C)c2c(n1Cc1ccccc1)CSc1cc(C#N)c(=O)[nH]c1-2`, the growth was 92.2% [100 µM] in assay [1]; 67.1% [100 µM] in [2]; 80.6% [100 µM] in assay [3]; 85.6% [100 µM] in assay [4]; 40.5% [100 µM] in [5]; 49.3% [100 µM] in [6]. The growth in assay [7] was 58.9% [100 µM]; in assay [8] it was 92% [100 µM]; in assay [9] it was 90.4% [100 µM]; in assay [10], 118% [100 µM]; in [11] it was 54.8% [100 µM]; in assay [12], 82.4% [100 µM]. For the same molecule, the growth in assay [13] was 88% [100 µM]; in assay [14], 120% [100 µM]; in assay [15], 98.8% [100 µM]; in assay [16], 98.6% [100 µM]; in assay [17], 95.5% [100 µM]; in assay [18], 75.7% [100 µM]. For the same molecule, in assay [19], the growth was 58.5% [100 µM].
In the case of `CCCCCCCCNc1ncnc2c1ncn2Cc1nnc2c3ccccc3c(Cl)nn12`, the growth is 16.7% in assay [1]; 57.3% in [2]; 29.7% in assay [3]; 23.6% in [4]; 43.8% in [5]; 28.5% in assay [6]. Besides, the growth in [7] was 16.7%; in [8], 69.8%; in assay [9], 24.2%; in assay [10], 12.3%; in [11] it was 16.7%; in [12], 35.4%. Besides, the growth in [13] was 30%; in assay [14] it was 102%; in assay [15], 42.9%; in assay [16], 4.2% (active); in [17] it was 31.4%; in [18], 58%. Further, the growth in assay [19] is 35.3%.
Turning to `CCOC(=O)c1ccc2c(c1)[n+](=O)c(C(C)=O)c(C(F)(F)F)n2[O-]`, the growth in assay [1] was 12.1%; in [2], 29.1%; in [3] it was 4.58% (active); in assay [4] it was 27.4%; in assay [5], 40.9%; in [6] it was 5.29% (active). Moreover, the growth was 40% in assay [7]; 12.5% in [8]; -18.1% (active) in assay [9]; -56.4% (active) in [10]; -59.2% (active) in assay [11]; 8.56% (active) in [12]. Also, the growth in assay [13] was -42.6% (active); in assay [14], -1.19% (active); in assay [15], -5.96% (active); in [16], 24.8%; in assay [17] it was -81.1% (active); in assay [18] it was -84.7% (active). For the same molecule, the growth in assay [19] was 6.85% (active).
As for `Cc1cc2c(C(C)C)c(O)c(O)c(/C=N/O)c2c(O)c1-c1c(C)cc2c(C(C)C)c(O)c(O)c(/C=N/O)c2c1O`, the growth is -10.2% (active) in [1]; 27.2% in assay [2]; 43.7% in [3]; 24.7% in assay [4]; 0.867% (active) in assay [5]; 24% in assay [6]. The growth is 26.6% in assay [7]; 57.2% in assay [8]; 10.1% in [9]; -7.59% (active) in assay [10]; 4.52% (active) in assay [11]; 15% in assay [12]. Besides, the growth is 8.35% (active) in assay [13]; 48.3% in assay [14]; 28.7% in assay [15]; 18.2% in assay [16]; 38.5% in [17]; 25.6% in assay [18]. Moreover, the growth in assay [19] was 44%.
Turning to `Nc1nc(Nc2ccc([N+](=O)[O-])cc2O)nc(C(Cl)(Cl)Cl)n1`, the growth in assay [1] is 79%; in [2] it was 106%; in [3], 80.6%; in assay [4], 71.7%; in assay [5] it was 92.4%; in [6] it was 79.7%. For the same molecule, the growth in assay [7] is 46.3%; in assay [8], 36.5%; in assay [9], 19.3%; in assay [10], 25.8%; in [11], 7.45% (active); in assay [12], 51.1%. Further, the growth was 81.6% in [13]; 105% in [14]; 55.2% in assay [15]; 95.4% in assay [16]; 88% in assay [17]; 55% in assay [18]. In [19], the growth is 48%.
Regarding `Cn1ccnc1C(=O)/C=C/c1ccc(CC(=O)Nc2cc(F)c(F)c(F)c2)cc1`, the growth in assay [1] is 99.6%; in [2], 32.3%; in [3], 13.2%; in assay [4], 31.7%; in [5] it was 47.8%; in assay [6] it was 45.9%. In addition, the growth in assay [7] was 31.4%; in assay [8] it was 65%; in assay [9] it was 8.15% (active); in [10], 6.4% (active); in [11], 12.1%; in assay [12], 4.01% (active). Further, the growth in [13] was -3.42% (active); in [14] it was 17.9%; in assay [15], 41.7%; in assay [17], 29%; in [18], -33.9% (active); in assay [20], 13%. Also, the growth in assay [19] was -29.8% (active).
On to `Fc1ccc(/C=C/c2cc(/C=C/c3ccc(F)cc3)n(-c3cc(F)cc(F)c3)n2)cc1`, for which the growth in [1] is 90.8%; in assay [2], 92.3%; in assay [3], 102%; in assay [4], 82.8%; in assay [5], 82.5%; in assay [6], 99%. The growth was 90.6% in [7]; 95.6% in assay [8]; 3.7% (active) in assay [9]; 103% in [10]; 87.5% in assay [11]; 73.8% in [12]. For the same molecule, the growth in assay [13] was 112%; in assay [14] it was 95.2%; in assay [15], 107%; in assay [16], 97.4%; in [17], 90.3%; in assay [18] it was 108%. Besides, the growth in assay [20] was 114%; in assay [19], 101%.
`CN(C)c1ccc(Cc2cc(-c3ccccc3)nn(C/C(=N/O)c3ccccc3)c2=O)cc1`: the growth in [1] is 67.9%; in [2], 49.5%; in assay [3], 17.9%; in [4] it was 36.1%; in [5], 84.5%; in assay [6], 52.8%. Besides, the growth in assay [7] was 53.6%; in [8] it was -3.2% (active); in [9], 46.6%; in assay [10] it was 35.1%; in assay [11], 46.3%; in assay [12], 28.2%. The growth in assay [13] is 57.2%; in [14], 89.7%; in [15] it was 55.1%; in [16] it was 94.6%; in assay [17] it was 68.5%; in [18], 56.2%. Also, the growth in [19] was 44.1%.
